mIDH1 inhibitor: human IDH1 R132H inhibition; O75874; IDH1-R132H enzyme, NADPH consumption, diaphorase/resazurin fluorescence; Potency, µM (top dose mostly 76.6 µM), for inactives: top-dose activity change, negative = inhibition, hits mostly inhibitors; 0.093% of 390,000 active; AID 602179; further: on the % scale 0 is the no-effect control and ±100 the full control effect; nearly all actives have a fitted effect of over 65% in size
Target sequence (O75874 whole entry R132H, stated change not applied): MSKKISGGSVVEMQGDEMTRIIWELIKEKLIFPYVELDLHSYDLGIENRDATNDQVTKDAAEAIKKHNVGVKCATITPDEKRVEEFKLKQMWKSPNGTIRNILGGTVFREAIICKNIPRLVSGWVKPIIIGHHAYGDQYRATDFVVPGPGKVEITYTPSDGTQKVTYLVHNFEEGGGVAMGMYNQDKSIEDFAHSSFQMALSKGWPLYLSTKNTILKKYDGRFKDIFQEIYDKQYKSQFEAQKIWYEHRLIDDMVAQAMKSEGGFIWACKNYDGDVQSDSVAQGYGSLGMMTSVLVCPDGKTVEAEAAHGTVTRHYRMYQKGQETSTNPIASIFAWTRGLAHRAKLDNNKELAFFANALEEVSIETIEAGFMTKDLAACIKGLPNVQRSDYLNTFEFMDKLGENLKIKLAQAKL
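IDH1-R132H (0.5 ug/mL) preincubated 30 min with compound, then NADPH (0.016 mM) and alpha-KG (2 mM) added; 80 min at RT, pH 7.5. Remaining NADPH coupled via diaphorase/resazurin to fluorescence (540/590 nm); concentration-response curves normalized to no-enzyme control.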
Nrf2 activator: activators of Nrf2 (ARE) signaling | AREc32 ARE-luciferase reporter (MCF7-derived line), luminescence, 24 h | Potency, µM (highest dose often 46.1 µM), for the others: at the top dose activation, most hits filed as activators | 0.31% of 410,000 active | AID 624171; further: % of control where 0% means no effect; nearly all actives have a fitted effect of over 65% in size
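For detection, Steady-Glo was added and plates sat 30 min at RT; before that, AREc32_Fluc cells grown overnight in OPTI-MEM/5% FBS had been treated with 23 nL compound for 24 hr at 37 deg C.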
ELG1 repair inh: blocks ELG1-dependent DNA repair in HEK293T cells; HEK293T ELG1-luciferase reporter, luminescence, 16 h; DNA damage induced by 5-fluorouridine; Potency, µM (titrated, usually from 46.1 µM), without a hit: at the highest dose activity change, negative = inhibition, actives largely listed as inhibitors; 2.3% of 330,000 active; AID 504467; further: on the % scale 0 is the no-effect control and ±100 the full control effect; nearly all actives have a fitted effect of over 55% in size
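Reporter activity after DNA damage by 5-fluorouridine is monitored. Compound-treated cells incubate 16 hr at 37 °C, then ONE-Glo is added for 30 min before luminescence reading.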
Nrf2 inh: blocks Nrf2 signaling. Potency, µM (doses to about 46 µM), for the others: at the top dose activity change, negative = inhibition, most hits filed as inhibitors. 2.1% of 360,000 active. AID 504444. A549 ARE-Fluc reporter, luciferase luminescence, 18-24 h; further: on the % scale 0 is the no-effect control and ±100 the full control effect; nearly all actives have a fitted effect of over 60% in size
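A549 ARE_Fluc cells (5000/well, 5% FBS OPTI-MEM) pre-incubated 2 h, then treated with compounds 18-24 h at 37C/5% CO2 in concentration-response. CellTiter-Fluor viability read first; BugLite luciferase luminescence after 15 min at room temperature gives Nrf2 activity.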
A549 viability: kills or reduces viability of A549 cells in Nrf2 counter-screen; A549 ARE-Fluc cells, CellTiter-Fluor viability, 18-24 h; Potency, µM (doses to about 46 µM), without a hit: at the top dose activity change, negative = cytotoxicity, most hits filed as inhibitors; 0.16% of 390,000 active; further: on the % scale 0 is the no-effect control and ±100 the full control effect
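A549 ARE-Fluc cells in 5% FBS OPTI-MEM, 5000 cells/well, rested 2 h then exposed to compounds in concentration-response for 18-24 h at 37 °C. Viability by CellTiter-Fluor fluorescence (Ex 405/Em 525) after 30 min; luciferase luminescence (BugLite, 15 min, RT) read afterwards.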
* = called active by the depositor; u = inconclusive; x = no result shown; [ ] = dose if it differs, or a comment. Hits are enriched below; roughly 3.8% of the tested compounds scored in any of these assays. The call rests on the fitted dose curve; in most records, active means well fitted curve in the direction sought with a large enough effect; inconclusive means small, poorly fitted or top-dose-only effect, or another doubt; inactive means no such curve, though single readings can be large; an effect the other way counts as inactive or inconclusive. Potency means the concentration at half of the fitted maximal effect.

SMILES | mIDH1 inhibitor | Nrf2 activator | ELG1 repair inh | Nrf2 inh | A549 viability
O=[N+]([O-])c1ccc(Cl)c(/C=N/N2CCN(c3ccccc3)CC2)c1 | 2% | 13µM* | 23% | 9% | 0%
Cc1ccc2oc(/N=C(\N)NC(=O)C(C)(C)C)nc2c1 | 4% | -1% | u | 13µM* | 0%
O=C(Nc1cc(S(=O)(=O)Nc2ccccc2F)ccc1Cl)c1ccc(F)cc1F | 5% | 0% | -15% | -10% | 2%
COc1ccc(S(=O)(=O)N2Cc3ccccc3CC2C(=O)Nc2cc(Cl)ccc2Cl)cc1 (stereo not given) | 25% | 1% | x | -18% | 8%
C[C@@H]1CC=C[C@H]2[C@H]1C(=O)N(Cc1ccccc1)[C@H]2c1ccc2ccccc2c1 | -5%[38.3 µM] | 1% | 0% | 21µM* | u
Cn1ccc2c(OCC(=O)NCc3ccccc3Cl)cccc2c1=O | 7% | 7% | x | x | 3%
CC(C)N(C(=O)N1CCN(c2ccnc3cc(Cl)ccc23)CC1)C(C)C | -4% | 3% | u | 9.2µM* | -4%
COc1ccc(-c2oc(=O)c3cc(OC)c(OC)cc3c2/C=C/c2ccc([N+](=O)[O-])cc2)cc1 | -5% | 0% | -5% | 5% | 5%
CCOc1ccc(-n2nc3ccc(NC(=O)c4ccc(-c5cccc(Cl)c5)o4)cc3n2)cc1 | -12% | 1% | x | 15µM* | -15%
Nc1nc(-c2ccccn2)nc(N)c1Cc1ccc(Cl)cc1Cl | -3% | 7% | 13% | 6.5µM* | u
Cc1ccc2oc(=O)c(/C=C(\O)C(C)(C)C)nc2c1 | 8% | u | -6% | -25% | 0%
Cn1c(=O)c2[nH]c(CCCCc3nc4ccccc4[nH]3)nc2n(C)c1=O | 4% | -1% | x | 0% | 0%
N#Cc1cccc(NS(=O)(=O)c2ccc3c(c2)CCC(=O)N3)c1 | x | x | x | 0% | 2%
CCN(C(=O)c1cc2c(=O)oc3ccccc3c2s1)c1ccc(C)c(C)c1 | -8% | 0% | x | -1%[9.27 µM] | 6%
S=C(NCC1CCCO1)N1CCN(c2ccccc2)CC1 (stereo not given) | 0% | 3% | u | 1% | 0%
Cc1cc(C)c[n+](C2=C([O-])c3ccccc3C(=O)/C2=N\S(=O)(=O)c2cccs2)c1 | 18% | 0% | 12µM* | 21µM* | u
O=C1NC[C@@H](c2ccccc2)OC(=O)[C@@H](Cc2ccc(F)cc2)CC/C=C/C[C@@H]1CC(=O)N(CCO)Cc1ccccc1 | 4% | -3% | u | -11% | x
COc1cccc(/C=N/Nc2nc(Nc3ccccc3)nc(-n3nc(C)cc3C)n2)c1O | 4% | -1% | 2.6µM* | u | u
CCOC(=O)C1CCCN(CC(=O)Nc2c(C(=O)OC)[nH]c3ccc(Cl)cc23)C1 (stereo not given) | 10% | 1% | 21µM* | 2% | 0%
CCN(CC)c1ccc(NC(=O)Nc2cccc(C(C)=O)c2)cc1 | 2% | 5% | x | 15µM* | -1%
CCCCC1C(=O)N(c2ccccc2)N(c2ccc(O)cc2)C1=O (stereo not given) | -7% | u | u | 26µM* | u
CCOC(=O)c1cnc2ccc(OCC)cc2c1Nc1ccc(OCc2ccccc2Cl)cc1 | 20% | 0% | x | 21µM* | -16%
COc1cc(C(=O)/C=C/c2cccnc2)c([N+](=O)[O-])cc1OC | 13% | -4% | u | 18µM* | u
CCCN1CCCc2cc(CN(CCCN3CCOCC3)C(=O)Nc3ccc(Cl)c(Cl)c3)ccc21 | 11% | 22% | x | x | u
CCOc1ccc(-c2cc3c(=O)n(Cc4nc(-c5ccc(OCC)c(OC)c5)oc4C)ccn3n2)cc1Cl | 8% | 0% | x | 9% | -2%
SMILES | mIDH1 inhibitor | Nrf2 activator | ELG1 repair inh | Nrf2 inh | A549 viability
CCCc1nc2ccccc2c(C(=O)OCC(=O)NCc2ccc3c(c2)OCO3)c1CC | -11% | -1% | u | 21µM* | u
CCCn1c(CNc2ccccc2O)nc2ccccc21 | 6% | 14µM* | u | 14% | -6%
Cc1ccc(-c2nc3ncccc3o2)cc1NC(=O)c1ccc2c(c1)OCO2 | 1% | 0% | x | 5% | -1%
S=c1ncc2[nH]c(=S)[nH]c2[nH]1 | 0% | 3% | x | 14% | 10%
CC(=O)COc1nc2c(c(-c3ccco3)c1C#N)CCc1ccccc1-2 | 14% | 7% | 8.2µM* | u | u
COc1ccc(CN2CCN(C(=O)c3ccc4nc(N5CCOCC5)sc4c3)CC2)c(OC)c1OC | -1% | 2% | 21µM* | -14% | 1%
COc1cc(OC)c(NC(=O)C(CC(C)C)N2Cc3ccccc3C2=O)cc1Cl (stereo not given) | -7% | 4% | x | -5% | -12%
CCCn1c(N)c(C(=O)CN(C)CC(=O)Nc2ccccc2C(F)(F)F)c(=O)[nH]c1=O | 5% | 0% | 9.2µM* | u | -3%
Fc1ccc(F)c(Nc2c3c(nc4ccc(Cl)cc24)CCC3)c1 | u | -1% | x | 16% | -2%
CCC(C)NS(=O)(=O)c1ccc(S(=O)(=O)N2CCCC3(CCCCC3)C2)cc1 (stereo not given) | -1% | 0% | u | 21µM* | -22%
COc1ccc(C2c3c(nc(Cc4ccccc4)[nH]c3=O)Oc3ccc4ccccc4c32)cc1OC (stereo not given) | x | x | x | u | -6%
COc1ccc(-c2cn[nH]c2-c2ccc(OCc3ccccc3)cc2O)cc1OC | 6% | 5% | 13µM* | u | -2%
COc1ccccc1N1CCN(S(=O)(=O)CCNC(=O)CC2CCCCC2)CC1 | 2% | -1% | 12µM* | u | -6%
O=C(CSc1ccccc1C(=O)N1CCN(c2ccc([N+](=O)[O-])cc2)CC1)N1CCCC1 | -3% | 2% | 15µM* | u | u
CCN1C(C(=O)c2ccccc2)=C(OC(=O)c2ccc(Cl)cc2)c2ccccc2S1(=O)=O | 5% | -1% | x | 21µM* | u
CC1=C(C(=O)OC2CCCCCC2)C(c2c(Cl)cccc2Cl)CC(=O)N1 (stereo not given) | -27% | -3% | x | 21µM* | -10%
O=C(Nc1nc(-c2ccccc2)c(C(=O)c2ccccc2)s1)c1ccc(S(=O)(=O)N2CCCCC2)cc1 | 0% | 0% | u | 15µM* | -19%
CCN(Cc1nc(-c2ccc(OC)c(OC)c2)no1)S(=O)(=O)c1ccc(OC)cc1 | x | 7% | x | 1% | -11%
CCOC(=O)C1=C(CN2CCCCC2)NC(=O)NC1c1cc(C)ccc1C (stereo not given) | -1% | 1% | -1% | -4% | -4%
COc1ccc(Cl)cc1NC(=O)Cn1c2ncccc2c(=O)n1-c1ccc(C)c(C)c1 | 35% | -1% | x | -23% | -17%
COc1ccc(CCNC(=O)COc2ccc(N(C)S(=O)(=O)c3ccc(C)cc3)cc2)cc1OC | -7% | 2% | 21µM* | 26µM* | -3%
Nc1ccc(C(=O)N/N=C/c2sc(N3CCOCC3)nc2-c2ccccc2)cc1 | 7% | 0% | u | -27% | -15%
COc1cccc(/C=C/C(=O)NCCc2ccc(OC)c(OC)c2)c1 | 1% | 0% | -1% | 8% | -5%

Assay outcomes deposited in PubChem by National Center for Advancing Translational Sciences (NCATS).
